Laboratory results from PubChem BioAssay (Tox21).
Several values for one entry are separate records, joined by “and”; a condition that tells them apart may be missing. Equal values may be shown once. Inconclusive results are not listed. Where a call stands in place of a potency, no number is given. A structure can be active in one record and inactive in another. Activity calls are given as the source filed them. Calls come from the whole dose curve; as a rule, active = well fitted curve in the direction sought with a large enough effect in the repeat runs; inconclusive = weak or mixed curves; inactive = no such curve, though single readings can be large; an effect the other way counts as inactive or inconclusive.

experiment: qHTS RealTime-Glo MT Cell Viability Assay in HepG2 cells - 0 hour (AID 1224889); conditions: RealTime-Glo luminescence; series mostly up to 76.8 µM; activity change, negative = cytotoxicity: at the top concentration; note: nearly all actives have a fitted effect of over 50% in size
How it was run: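 HepG2 suspension premixed with RealTime-Glo reagents is plated at 600 cells per well and left 5 h at 37 C/5% CO2. Compounds in DMSO then go in, and bioluminescence reflecting viable cell number is recorded over 40 h.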

SMILES | Potency | activity change, negative = cytotoxicity
CC1=C(/C=C/C(C)=C/C=C/C(C)=C/CO)C(C)(C)CCC1 | inactive | –
NCc1cccc(CN)c1 | inactive | –
CN(C)c1cccc(O)c1 | inactive | –
OCC1CCCO1 (configuration not stated) | inactive | –
CCCCC(CC)C(=O)OCCOCCOCCOC(=O)C(CC)CCCC (configuration not stated) | inactive | –
O=S(=O)(O)CCS | inactive | –
Oc1ccc2ccccc2c1 | inactive | –
Cc1ccc(C(=O)O)o1 | inactive | –
ClC1=C(Cl)C(Cl)(Cl)C(Cl)=C1Cl | inactive | –
OC[C@@H](O)[C@H](O)[C@H](O)[C@@H](O)CO | inactive | –
CCOC(=O)/C=C\C(=O)OCC | inactive | –
CC1=CC[C@H]2C[C@@H]1C2(C)C | inactive | –
O=C(c1ccc(O)cc1)c1ccc(O)cc1O | inactive | –
CCc1ccccc1O | inactive | –
COCC(C)O (configuration not stated) | inactive | –
CC(C)NCC(O)COc1cccc2ccccc12 (configuration not stated) | inactive | –
CCCCCCOC(C)=O | inactive | –
CC(C)n1c(/C=C/[C@@H](O)C[C@@H](O)CC(=O)O)c(-c2ccc(F)cc2)c2ccccc21 | inactive | –
c1ccc2ccccc2c1 | inactive | –

SMILES | Potency | activity change, negative = cytotoxicity
CC(C)(C)C1CCC(O)CC1 (configuration not stated) | inactive | –
O=S(=O)(O)c1cc(S(=O)(=O)O)c2c(N=Nc3ccccc3)c(O)ccc2c1 | inactive | –
Cn1c([N+](=O)[O-])cnc1COC(N)=O | inactive | –
CCCCCCCCC | inactive | –
Cc1ccc(N)c(S(=O)(=O)O)c1 | inactive | –
C=C(C)C(=O)OCCCCCC | inactive | –
Oc1c(Cl)cc(Cl)c(Cl)c1Cl | inactive | –
Cc1cc(O)c2c(c1)C(=O)c1cc(O)cc(O)c1C2=O | inactive | –
Nc1c(S(=O)(=O)O)cc(Br)c2c1C(=O)c1ccccc1C2=O | – | 0.491% [at 35.3 µM] (inactive)
C=C(C)C(=O)OCC(CC)(COC(=O)C(=C)C)COC(=O)C(=C)C | inactive | –
Nc1cc(-c2ccncc2)c[nH]c1=O | – | -0.998% [at 35.3 µM] (inactive)
CCCCC(CC)COC(=O)CCCCCCCC(=O)OCC(CC)CCCC (configuration not stated) | inactive | –
CN(C)c1ccc(C(=N)c2ccc(N(C)C)cc2)cc1 | inactive | –
CCCCCCC(C)(C)S | inactive | –
CCOC(=O)C1OC1c1ccccc1 (configuration not stated) | inactive | –
Clc1ccc(Cl)c(Cl)c1Cl | inactive | –
CNC[C@H](O)[C@@H](O)[C@H](O)[C@H](O)CO | inactive | –
C=C(C)C(=O)OCCC[Si](OC)(OC)OC | inactive | –
CCCCC(CC)COC(=O)/C=C\C(=O)OCC(CC)CCCC (configuration not stated) | inactive | –

experiment: A CellTox Green Cytotoxicity Assay to monitor cytotoxicity in HepG2 cells - 8 hour (AID 1224890); conditions: CellTox Green fluorescence; series mostly up to 76.8 µM; cytotoxicity increase: at the top concentration; note: nearly all actives have a fitted effect of over 45% in size; note: potency is the fitted concentration of half-maximal effect
How it was run: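 HepG2 cells were seeded together with the CellTox Green dye at 600 cells/well, left 5 h at 37 C/5% CO2, then given compounds in DMSO. Fluorescence from dye bound to dead-cell DNA was read repeatedly over 40 h of treatment at 37 C.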

SMILES | Potency | cytotoxicity increase
CC1=C(/C=C/C(C)=C/C=C/C(C)=C/CO)C(C)(C)CCC1 | inactive | –
NCc1cccc(CN)c1 | inactive | –
CN(C)c1cccc(O)c1 | inactive and 54.9 µM (active) | –
OCC1CCCO1 (configuration not stated) | inactive | –
CCCCC(CC)C(=O)OCCOCCOCCOC(=O)C(CC)CCCC (configuration not stated) | inactive | –
O=S(=O)(O)CCS | inactive | –
Oc1ccc2ccccc2c1 | inactive | –
Cc1ccc(C(=O)O)o1 | inactive | –
ClC1=C(Cl)C(Cl)(Cl)C(Cl)=C1Cl | inactive | –
OC[C@@H](O)[C@H](O)[C@H](O)[C@@H](O)CO | inactive | –
CCOC(=O)/C=C\C(=O)OCC | inactive | –
CC1=CC[C@H]2C[C@@H]1C2(C)C | inactive | –
O=C(c1ccc(O)cc1)c1ccc(O)cc1O | inactive and 54.9 µM (active) | –
CCc1ccccc1O | inactive | –
COCC(C)O (configuration not stated) | inactive | –
CC(C)NCC(O)COc1cccc2ccccc12 (configuration not stated) | inactive | –
CCCCCCOC(C)=O | inactive | –
CC(C)n1c(/C=C/[C@@H](O)C[C@@H](O)CC(=O)O)c(-c2ccc(F)cc2)c2ccccc21 | inactive | –
c1ccc2ccccc2c1 | inactive | –
CC(C)(C)C1CCC(O)CC1 (configuration not stated) | inactive | –

SMILES | Potency | cytotoxicity increase
O=S(=O)(O)c1cc(S(=O)(=O)O)c2c(N=Nc3ccccc3)c(O)ccc2c1 | inactive | –
Cn1c([N+](=O)[O-])cnc1COC(N)=O | inactive | –
CCCCCCCCC | inactive | –
Cc1ccc(N)c(S(=O)(=O)O)c1 | inactive | –
C=C(C)C(=O)OCCCCCC | inactive | –
Oc1c(Cl)cc(Cl)c(Cl)c1Cl | inactive | –
Cc1cc(O)c2c(c1)C(=O)c1cc(O)cc(O)c1C2=O | inactive | –
Nc1c(S(=O)(=O)O)cc(Br)c2c1C(=O)c1ccccc1C2=O | inactive | –
C=C(C)C(=O)OCC(CC)(COC(=O)C(=C)C)COC(=O)C(=C)C | inactive and 42.9 µM (active) | –
Nc1cc(-c2ccncc2)c[nH]c1=O | inactive | –
CS(=O)(=O)Nc1ccc([N+](=O)[O-])cc1Oc1ccccc1 | inactive | –
CCCCC(CC)COC(=O)CCCCCCCC(=O)OCC(CC)CCCC (configuration not stated) | 54.9 µM (active) and inactive | –
CN(C)c1ccc(C(=N)c2ccc(N(C)C)cc2)cc1 | – | -3.22% (inactive)
CCCCCCC(C)(C)S | inactive | –
CCOC(=O)C1OC1c1ccccc1 (configuration not stated) | inactive | –
Clc1ccc(Cl)c(Cl)c1Cl | inactive | –
CNC[C@H](O)[C@@H](O)[C@H](O)[C@H](O)CO | inactive | –
C=C(C)C(=O)OCCC[Si](OC)(OC)OC | inactive | –
CCCCC(CC)COC(=O)/C=C\C(=O)OCC(CC)CCCC (configuration not stated) | inactive | –
